Inconclusive results are not listed. A call without a number means that no potency is given here. Activity calls are given as the source filed them. Calls come from the whole dose curve; as a rule, active = well fitted curve in the direction sought with a large enough effect in the repeat runs; inconclusive = weak or mixed curves; inactive = no such curve, though single readings can be large; an effect the other way counts as inactive or inconclusive.
Assays:
[1] = qHTS RealTime-Glo MT Cell Viability Assay in HEK293 cells - 8 hour (AID 1224887); note: nearly all actives have a fitted effect of over 50% in size; note: potency is the fitted concentration of half-maximal effect
In short: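 Nonlytic bioluminescent viability monitoring. HEK293 at 600 cells/well with reagent; 5 h settle; compound transfer by pintool; plates held at 37 C and read at set time points.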

[2] = A CellTox Green Cytotoxicity Assay to monitor cytotoxicity in HEK293 cells - 16 hour (AID 1224888); note: nearly all actives have a fitted effect of over 35% in size
In short: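 Cytotoxicity was tracked continuously in HEK293 cells by a DNA-binding dye excluded from viable cells. Compounds were transferred in DMSO 5 h after seeding; fluorescence was recorded at intervals up to 40 h.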

[3] = qHTS RealTime-Glo MT Cell Viability Assay in HepG2 cells - 0 hour (AID 1224889); note: nearly all actives have a fitted effect of over 50% in size
In short: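 Cells + NanoLuc/prosubstrate dispensed (600 cells/well) → 5 h at 37 C/5% CO2 → compounds in DMSO transferred → 40 h incubation at 37 C, luminescence read at 0, 8, 16, 24, 32, 40 h.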

[4] = A CellTox Green Cytotoxicity Assay to monitor cytotoxicity in HepG2 cells - 8 hour (AID 1224890); note: nearly all actives have a fitted effect of over 45% in size
In short: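 Real-time, homogeneous cytotoxicity readout: dead-cell DNA staining by CellTox Green in HepG2 monolayers, fluorescence measured at timed intervals up to 40 h of continuous compound exposure.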

[5] = qHTS assay to identify small molecule antagonists of the estrogen receptor alpha (ER-alpha) signaling pathway using the BG1 cell line in the presence of 0.1 nM 17-beta-estradiol - cell viability counter screen (AID 1259241); note: nearly all actives have a fitted effect of over 40% in size
In short: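 VM7Luc4E2 cells (endogenous full-length ER-alpha, 4xERE-luciferase), cultured 5 days in charcoal-stripped serum, exposed to compounds with 0.1 nM 17beta-estradiol (final) for 22 hr at 37C. Viability read in same wells as live-cell protease fluorescence after 30 min.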

[6] = qHTS assay to identify small molecule antagonists of the androgen receptor (AR) signaling pathway using the MDA cell line in the presence of 0.5 nM R1881 - cell viability counter screen (AID 1259242); note: nearly all actives have a fitted effect of over 45% in size
In short: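 Cytotoxicity toward MDA-kb2 cells is measured by CellTiter-Fluor live-cell protease fluorescence after 16 hr compound exposure at 37C in the presence of 0.5 nM R1881 stimulator.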

[7] = target: Estrogen receptor (Homo sapiens) (UniProt P03372); experiment: qHTS assay to identify small molecule antagonists of the estrogen receptor alpha (ER-alpha) signaling pathway using the BG1 cell line in the presence of 0.1 nM 17-beta-estradiol (AID 1259244); note: nearly all actives have a fitted effect of over 50% in size
Estrogen receptor (Homo sapiens), sequence (P03372 whole entry, looked up): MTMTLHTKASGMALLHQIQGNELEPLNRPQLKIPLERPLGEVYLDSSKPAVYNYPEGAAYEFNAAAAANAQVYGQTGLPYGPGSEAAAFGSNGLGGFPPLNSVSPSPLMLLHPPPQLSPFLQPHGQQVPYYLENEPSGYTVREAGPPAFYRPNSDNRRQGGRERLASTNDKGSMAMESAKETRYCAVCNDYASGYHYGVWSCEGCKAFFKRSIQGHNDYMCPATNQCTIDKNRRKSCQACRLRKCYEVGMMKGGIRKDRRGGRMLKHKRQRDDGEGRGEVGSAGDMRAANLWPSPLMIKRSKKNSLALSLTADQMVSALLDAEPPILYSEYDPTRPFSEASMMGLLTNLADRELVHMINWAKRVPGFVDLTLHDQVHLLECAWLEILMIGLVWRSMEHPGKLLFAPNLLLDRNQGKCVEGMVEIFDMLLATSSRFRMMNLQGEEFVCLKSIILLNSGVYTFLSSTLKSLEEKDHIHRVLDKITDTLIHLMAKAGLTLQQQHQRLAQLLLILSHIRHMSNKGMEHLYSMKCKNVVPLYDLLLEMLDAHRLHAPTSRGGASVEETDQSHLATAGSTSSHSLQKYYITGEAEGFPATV
In short: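 After 5 days in hormone-depleted medium (charcoal-stripped serum, no phenol red), VM7Luc4E2 cells were seeded, incubated 24 h, then co-treated with compound and 0.1 nM (final) estradiol for 22 h before luminescence detection.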

[8] = qHTS assay to identify small molecule HDAC inhibitors (AID 1259364); note: top concentration of the series differs between compounds; nearly all actives have a fitted effect of over 45% in size
In short: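 Homogeneous cell-based luminescent assay of endogenous class I/II HDAC activity; HCT-116 cells, 2 h compound exposure, 30 min HDAC-Glo development at RT.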

[9] = qHTS assay to identify small molecule HDAC inhibitors - cell viability counter screen (AID 1259365); note: series mostly up to about 92 µM; nearly all actives have a fitted effect of over 50% in size
In short: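 Wild-type HCT-116 cells, 1,500/well, cultured overnight, then compound-treated 2 h at 37 C. Viability measured as ATP luminescence with CellTiter-Glo after 30 min at room temperature.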

| SMILES | Potency [1] | Potency [2] | Potency [3] | Potency [4] | Potency [5] | Potency [6] | Potency [7] | Potency [8] | outcome [9] |
| --- | --- | --- | --- | --- | --- | --- | --- | --- | --- |
| CCC(C)(C)C1CCC(=O)CC1 | inactive | inactive | inactive | inactive | inactive | inactive | inactive | inactive | inactive |
| COC(=O)CCC(=O)O | inactive | inactive | inactive | inactive | inactive | inactive | inactive | inactive | inactive |
| CC(=O)c1ccc2c(c1)CCCC2 | inactive | inactive | inactive | inactive | inactive | inactive | inactive | inactive | inactive |
| O=[Si]=O | inactive | inactive | inactive | inactive | inactive | inactive | inactive | inactive | inactive |
| CC(C)CCC(=O)CCC(C)C | inactive | inactive | inactive | inactive | inactive | inactive | inactive | inactive | inactive |
| CC(=O)N1CCN(c2ccc(O)cc2)CC1 | inactive | inactive | inactive | inactive | inactive | inactive | inactive | inactive | inactive |
| CCCCC(=O)N(C)C | inactive | inactive | inactive | inactive | inactive | inactive | inactive | inactive | inactive |
| CCCCOC(=O)C(C)OC(=O)CCC (configuration not stated) | inactive | inactive | inactive | inactive | inactive | inactive | inactive | inactive | inactive |
| CCOC(=O)CCCCCCCCC(=O)OCC | inactive | inactive | inactive | inactive | inactive | inactive | inactive | inactive | inactive |
| CCc1nccnc1C | inactive | inactive | inactive | inactive | inactive | inactive | inactive | inactive | inactive |
| CC(C)(C)NCCO | inactive | inactive | inactive | inactive | inactive | inactive | inactive | inactive | inactive |
| Cc1nc(C)nc(N2C[C@@H](C)N(c3ccnc([C@@H](C)O)n3)[C@@H](C)C2)n1 | inactive | inactive | inactive | inactive | inactive | inactive | inactive | inactive | inactive |
| CCC1COC(=O)O1 (configuration not stated) | inactive | inactive | inactive | inactive | inactive | inactive | inactive | inactive | inactive |
| CCN(CCO)c1cccc(C)c1 | inactive | inactive | inactive | inactive | inactive | inactive | inactive | inactive | inactive |
| Cc1ccc(C(=O)C(=O)O)cc1C | inactive | inactive | inactive | inactive | inactive | inactive | inactive | inactive | inactive |
| CC1CCC(C(C)(C)S)C(=O)C1 (configuration not stated) | 19.5 µM (active) | inactive | inactive | inactive | inactive | inactive | inactive | inactive | inactive |
| Nc1ccc(C(=O)OCC(O)CO)cc1 (configuration not stated) | inactive | inactive | inactive | inactive | inactive | inactive | inactive | inactive | inactive |
| CCC(CO)CO | inactive | inactive | inactive | inactive | inactive | inactive | inactive | inactive | inactive |
| C[N+](C)(C)CC(O)CCl (configuration not stated) | inactive | inactive | inactive | inactive | inactive | inactive | inactive | inactive | inactive |
| CC(C)CCCCCCOC(=O)C1CCCCC1C(=O)OCCCCCCC(C)C (configuration not stated) | inactive | inactive | inactive | inactive | inactive | inactive | inactive | inactive | inactive |
| O=C(O)c1ccc(OCCN2CCCCC2)cc1 | inactive | inactive | inactive | inactive | inactive | inactive | inactive | inactive | inactive |
| CC(=O)OC(C)c1ccccc1 (configuration not stated) | inactive | inactive | inactive | inactive | inactive | inactive | inactive | inactive | inactive |
| C[Si]1(C)N[Si](C)(C)N[Si](C)(C)N1 | inactive | inactive | inactive | inactive | inactive | inactive | inactive | inactive | inactive |

Reference: PubChem BioAssay (Tox21)
